Measurements as given in PubChem BioAssay (EPA / NIEHS).
Calls of active or inactive are those of the source. How the source made its calls: active means hit-call score of the fitted dose curve at least 0.9, where 1 is the maximum; inactive means score below 0.9.

What was measured:
[1] = target: CCAAT/enhancer-binding protein beta (Homo sapiens) (UniProt P17676); test: ATG_C_EBP_CIS: Attagene CIS-FACTORIAL HepG2 Assay for human CCAAT/Enhancer Binding Protein (C/EBP) beta (AID 2282927); details: HepG2 Attagene cis-factorial transcription factor reporter; actives raise or lower the signal
How it was run: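 Chemical-treated HepG2 cells (24 h) bearing cis-regulated reporter constructs were processed for total RNA, then reverse transcription, PCR amplification, fluorescent primer extension and fragment analysis; gain- and loss-of-signal were fitted against DMSO.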

[2] = ATG_CMV_CIS: Attagene CIS-FACTORIAL HepG2 Assay for human CMV (Internal Marker) (AID 2282928); details: HepG2 CMV promoter reporter, transcription factor profiling; actives raise or lower the signal;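 further: endpoint acts as a background internal control marker rather than a target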
How it was run: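 Bidirectional fits against DMSO are applied to reporter mRNA, read by RT-PCR with capillary electrophoresis, from HepG2 cells exposed 24 h. The endpoint serves as an internal CMV background marker within the cis-factorial reporter panel.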

[3] = ATG_DR4_LXR_CIS: Attagene CIS-FACTORIAL HepG2 Assay for human Liver X Receptor (LXR), DR4 submotif (AID 2282929); details: HepG2 Attagene DR4 cis-reporter, mRNA transcription; actives raise or lower the signal
How it was run: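 Readout: reporter transcript fluorescence after RT-PCR and capillary electrophoresis, fitted bidirectionally against DMSO controls. Human HepG2 liver cells carried transiently transfected multiplexed reporter constructs; endogenous transcription factor activity measured 24 h post-dosing.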

[4] = target: Aryl hydrocarbon receptor (Homo sapiens) (UniProt P35869); test: ATG_Ahr_CIS: Attagene CIS-FACTORIAL HepG2 Assay for human Aryl Hydrocarbon Receptor (Ahr) (AID 2282930); details: HepG2 AhR cis-factorial reporter transcription; actives raise or lower the signal
How it was run: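 Following 24 h of chemical dosing, transfected HepG2 liver cells with cis-driven reporter units were lysed for RNA; reporter mRNA was quantified via RT-PCR and capillary electrophoresis, and responses fitted bidirectionally from DMSO.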

[5] = ATG_AP_1_CIS: Attagene CIS-FACTORIAL HepG2 Assay for human Activator Protein 1 (AP-1) (AID 2282931); details: HepG2 Attagene cis-factorial AP-1 reporter mRNA; actives raise or lower the signal
How it was run: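 Reporter transcripts were measured 24 h after dosing by RT-PCR and capillary electrophoresis of fluorescent fragments. Cells: HepG2 carrying transfected cis-regulated reporter constructs reading endogenous factor activity. Gain or loss fitted against DMSO.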

[6] = ATG_AP_2_CIS: Attagene CIS-FACTORIAL HepG2 Assay for human Activator Protein 2 (AP-2) (AID 2282932); details: HepG2 AP-2 cis-reporter, Attagene transcription factor profiling; actives raise or lower the signal
How it was run: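 Assay in transfected HepG2 with promoter-regulated reporters, 24 h incubation after dosing. Signal is reporter mRNA fluorescence (RT-PCR, capillary electrophoresis), analysed for both increases and decreases relative to DMSO controls.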

[7] = target: Retinoic acid receptor alpha (Homo sapiens) (UniProt P10276); test: ATG_DR5_RAR_CIS: Attagene CIS-FACTORIAL HepG2 Assay for human Retinoic Acid Receptor Alpha (RARE), DR5 submotif (AID 2282934); details: HepG2 Attagene cis-factorial RARE DR5 reporter, mRNA; actives raise or lower the signal
How it was run: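 Transfected HepG2 reporter cells are exposed to chemicals for 24 h. Then RNA is extracted and the DR5 element reporter transcript is measured by RT-PCR and capillary electrophoresis, with bidirectional curve fitting relative to DMSO.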

[8] = target: Transcription factor E2F1 (Homo sapiens) (UniProt Q01094); test: ATG_E2F_CIS: Attagene CIS-FACTORIAL HepG2 Assay for human E2F Transcription Factor 1 (AID 2282935); details: HepG2 Attagene cis-reporter, E2F reporter RNA transcripts; actives raise or lower the signal
How it was run: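 In this cis-factorial format, endogenous factor activity drives transfected reporters in HepG2; transcripts collected at 24 h are quantified by fluorescence after RT-PCR and capillary separation.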

[9] = ATG_E_Box_CIS: Attagene CIS-FACTORIAL HepG2 Assay for human Enhancer Box (E-box) (AID 2282936); details: HepG2 E-box cis-reporter transcription, actives raise or lower the signal
How it was run: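 Measured 24 h post-dosing in HepG2 cells transfected with multiple cis-regulated reporter units, signal being reporter mRNA induction detected by fluorescent RT-PCR with capillary electrophoresis; gain or loss fitted against DMSO.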

[10] = ATG_M_61_CIS: Attagene CIS-FACTORIAL HepG2 Assay for M61 Transcription Factor (Internal Marker) (AID 2282937); details: HepG2 Attagene CIS-FACTORIAL M61 internal marker reporter; actives raise or lower the signal
How it was run: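 Readout: fluorescent reporter mRNA fragments resolved by capillary electrophoresis after RT-PCR. Transiently transfected human HepG2 cells carried MRTU constructs reporting endogenous TF activity; 24 h chemical exposure; gain or loss of signal fitted relative to DMSO.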

[11] = ATG_EGR_CIS: Attagene CIS-FACTORIAL HepG2 Assay for human Early Growth Response 1 (EGR1) (AID 2282938); details: HepG2 Attagene CIS-FACTORIAL EGR reporter mRNA; actives raise or lower the signal
How it was run: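 Read-out: fluorescent reporter-mRNA fragments resolved by capillary electrophoresis after RT-PCR, 24 h post-dose in transiently transfected HepG2. Endogenous transcription-factor activity reported via cis-element-regulated reporter units; gain or loss fitted relative to DMSO.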

[12] = ATG_M_19_CIS: Attagene CIS-FACTORIAL HepG2 Assay for M19 Transcription Factor (Internal Marker) (AID 2282939); details: HepG2 Attagene CIS-FACTORIAL M19 internal marker reporter; actives raise or lower the signal
How it was run: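 Background-control endpoint from a multiplexed HepG2 reporter panel. Cells carrying cis-regulated reporter constructs are treated 24 h, then reporter transcripts are amplified, fluorescently labelled and sized by capillary electrophoresis. DMSO defines baseline.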

[13] = ATG_Ets_CIS: Attagene CIS-FACTORIAL HepG2 Assay for human Erythroblast Transformation Specific (ETS) (AID 2282941); details: HepG2 ETS cis-reporter transcription, actives raise or lower the signal
How it was run: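 Endogenous transcription factor activity read as reporter mRNA via RT-PCR and capillary electrophoresis, with gain or loss fitted bidirectionally against DMSO. Human HepG2 liver cells, transiently transfected CIS reporter constructs, 24 h exposure.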

[14] = target: Hepatocyte nuclear factor 3-beta (Homo sapiens) (UniProt Q9Y261); test: ATG_FoxA2_CIS: Attagene CIS-FACTORIAL HepG2 Assay for human Forkhead box A2 (FOXA2) (AID 2282942); details: HepG2 cis-reporter transcription factor activity, 24 h; actives raise or lower the signal
How it was run: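 Readout: fluorescent reporter transcripts resolved by capillary electrophoresis after RT-PCR. Transiently transfected HepG2, 24 h compound exposure, endogenous TF activity at cis promoter elements. Gain or loss of signal fitted relative to DMSO.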

[15] = ATG_FoxO_CIS: Attagene CIS-FACTORIAL HepG2 Assay for human Forkhead box O (FoxO) (AID 2282943); details: HepG2 Attagene cis-reporter, FoxO element, mRNA; actives raise or lower the signal
How it was run: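 24 h chemical exposure, HepG2 with transient cis-MRTU transfection. RNA extraction, oligo(dT) RT, reporter-specific PCR, primer-extension labelling, HpaI digestion, CE fragment analysis; bidirectional fit, DMSO baseline.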

[16] = ATG_GATA_CIS: Attagene CIS-FACTORIAL HepG2 Assay for human GATA Binding Protein (AID 2282944); details: HepG2 GATA cis-element reporter, Attagene multiplex mRNA; actives raise or lower the signal
How it was run: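 Endogenous transcription factor activity was captured through cis-promoter-driven reporters in transfected HepG2 cells. After 24 h exposure, reporter transcripts were quantified by RT-PCR with fluorescent capillary electrophoresis, and responses fitted both directions against DMSO.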

[17] = ATG_GLI_CIS: Attagene CIS-FACTORIAL HepG2 Assay for human Zinc Finger Protein GLI1 (AID 2282945); details: HepG2, Attagene cis-factorial reporter mRNA, GLI element; actives raise or lower the signal
How it was run: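 HepG2 cells transiently transfected with cis-promoter multiplexed reporter units report endogenous transcription factor activity. After 24 h chemical exposure, reporter mRNA was quantified by RT-PCR, 6-FAM labelling, HpaI digestion and capillary electrophoresis, with bidirectional fitting against DMSO.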

[18] = ATG_BRE_CIS: Attagene CIS-FACTORIAL HepG2 Assay for human Bone Morphogenetic Protein (BMP) Response Element (BRE) (AID 2282933); details: HepG2 BMP response element reporter, Attagene transcription factor profiling; actives raise or lower the signal
How it was run: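 Endogenous transcription factor activity at a BMP response element was monitored in transfected HepG2 cells 24 h after dosing. Fluorescent RT-PCR products were resolved by capillary electrophoresis, and activity was fitted in both directions versus DMSO.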

[19] = ATG_ERE_CIS: Attagene CIS-FACTORIAL HepG2 Assay for Estrogen Response Element (ERE) (AID 2282940); details: HepG2 ERE cis-reporter, Attagene RNA transcript; actives raise or lower the signal
How it was run: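 Cells used were human hepatoma HepG2, transfected with multiple reporter transcription units under cis-regulatory promoters. Reporter mRNA, read 24 h post-dosing via fluorescent RT-PCR products on capillary electrophoresis, was fitted bidirectionally relative to DMSO.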

[20] = target: Bile acid receptor (Homo sapiens) (UniProt Q96RI1); test: ATG_IR1_CIS: Attagene CIS-FACTORIAL HepG2 Assay for human Nuclear Receptor Subfamily 1 Group H Member 4 (NR1H4), IR1 submotif (AID 2282946); details: IR1 reporter transcription, actives raise or lower the signal
How it was run: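 Readout: reporter transcript levels by RT-PCR with fluorescent capillary electrophoresis, from HepG2 cells transiently transfected with multiplexed cis-regulated reporters and dosed 24 h. Gain- or loss-of-signal fitted versus DMSO negative control.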

Measured: AC50

Chain of Hepatocyte nuclear factor 3-beta (Homo sapiens) (Q9Y261 whole entry, looked up): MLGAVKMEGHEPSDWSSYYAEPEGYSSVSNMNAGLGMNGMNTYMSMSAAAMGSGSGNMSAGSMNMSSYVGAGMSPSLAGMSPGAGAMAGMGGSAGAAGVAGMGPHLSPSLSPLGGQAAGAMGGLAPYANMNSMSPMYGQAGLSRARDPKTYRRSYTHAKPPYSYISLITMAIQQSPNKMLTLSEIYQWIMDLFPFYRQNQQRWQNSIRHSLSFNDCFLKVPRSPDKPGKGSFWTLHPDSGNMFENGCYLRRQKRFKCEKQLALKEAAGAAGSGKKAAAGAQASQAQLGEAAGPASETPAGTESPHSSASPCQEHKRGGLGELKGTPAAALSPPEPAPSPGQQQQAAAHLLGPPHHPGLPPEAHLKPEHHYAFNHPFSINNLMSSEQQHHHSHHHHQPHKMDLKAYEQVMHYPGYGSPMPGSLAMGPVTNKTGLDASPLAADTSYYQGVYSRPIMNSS
Chain of CCAAT/enhancer-binding protein beta (Homo sapiens) (P17676 whole entry, looked up, the tested form may be a part): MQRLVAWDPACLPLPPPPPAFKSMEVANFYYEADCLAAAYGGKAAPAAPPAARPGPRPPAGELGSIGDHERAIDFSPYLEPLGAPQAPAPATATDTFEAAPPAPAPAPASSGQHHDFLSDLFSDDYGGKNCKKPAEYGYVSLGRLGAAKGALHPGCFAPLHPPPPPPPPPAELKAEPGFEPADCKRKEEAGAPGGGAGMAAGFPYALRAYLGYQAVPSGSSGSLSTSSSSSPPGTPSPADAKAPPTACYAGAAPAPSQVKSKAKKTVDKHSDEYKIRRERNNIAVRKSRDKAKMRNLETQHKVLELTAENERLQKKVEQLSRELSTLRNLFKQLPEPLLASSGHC
Chain of Transcription factor E2F1 (Homo sapiens) (Q01094 whole entry, looked up): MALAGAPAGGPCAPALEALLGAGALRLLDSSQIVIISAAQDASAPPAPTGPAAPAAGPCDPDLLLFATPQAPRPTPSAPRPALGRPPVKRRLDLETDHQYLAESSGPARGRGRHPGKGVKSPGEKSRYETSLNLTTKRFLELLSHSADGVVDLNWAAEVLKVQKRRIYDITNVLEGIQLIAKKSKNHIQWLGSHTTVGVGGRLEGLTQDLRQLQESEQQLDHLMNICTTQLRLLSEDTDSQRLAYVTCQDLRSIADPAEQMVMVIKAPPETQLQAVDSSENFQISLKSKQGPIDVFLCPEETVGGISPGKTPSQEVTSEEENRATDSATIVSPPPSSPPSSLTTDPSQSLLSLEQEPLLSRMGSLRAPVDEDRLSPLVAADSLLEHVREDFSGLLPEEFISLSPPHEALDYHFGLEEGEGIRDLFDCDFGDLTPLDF
Chain of Bile acid receptor (Homo sapiens) (Q96RI1 whole entry, looked up): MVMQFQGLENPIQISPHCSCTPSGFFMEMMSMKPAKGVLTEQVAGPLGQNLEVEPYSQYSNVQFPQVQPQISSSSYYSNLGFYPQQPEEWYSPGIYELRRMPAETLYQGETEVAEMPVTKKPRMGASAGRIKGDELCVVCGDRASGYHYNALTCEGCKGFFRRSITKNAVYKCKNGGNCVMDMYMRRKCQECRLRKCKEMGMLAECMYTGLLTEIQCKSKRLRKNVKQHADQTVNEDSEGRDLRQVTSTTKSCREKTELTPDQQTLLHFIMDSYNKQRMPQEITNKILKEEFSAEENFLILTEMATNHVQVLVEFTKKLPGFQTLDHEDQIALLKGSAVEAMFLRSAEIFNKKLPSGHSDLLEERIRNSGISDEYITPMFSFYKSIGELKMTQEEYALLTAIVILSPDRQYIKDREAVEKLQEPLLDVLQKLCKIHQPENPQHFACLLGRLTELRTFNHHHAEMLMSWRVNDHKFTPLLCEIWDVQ
Chain of Aryl hydrocarbon receptor (Homo sapiens) (P35869 whole entry, looked up): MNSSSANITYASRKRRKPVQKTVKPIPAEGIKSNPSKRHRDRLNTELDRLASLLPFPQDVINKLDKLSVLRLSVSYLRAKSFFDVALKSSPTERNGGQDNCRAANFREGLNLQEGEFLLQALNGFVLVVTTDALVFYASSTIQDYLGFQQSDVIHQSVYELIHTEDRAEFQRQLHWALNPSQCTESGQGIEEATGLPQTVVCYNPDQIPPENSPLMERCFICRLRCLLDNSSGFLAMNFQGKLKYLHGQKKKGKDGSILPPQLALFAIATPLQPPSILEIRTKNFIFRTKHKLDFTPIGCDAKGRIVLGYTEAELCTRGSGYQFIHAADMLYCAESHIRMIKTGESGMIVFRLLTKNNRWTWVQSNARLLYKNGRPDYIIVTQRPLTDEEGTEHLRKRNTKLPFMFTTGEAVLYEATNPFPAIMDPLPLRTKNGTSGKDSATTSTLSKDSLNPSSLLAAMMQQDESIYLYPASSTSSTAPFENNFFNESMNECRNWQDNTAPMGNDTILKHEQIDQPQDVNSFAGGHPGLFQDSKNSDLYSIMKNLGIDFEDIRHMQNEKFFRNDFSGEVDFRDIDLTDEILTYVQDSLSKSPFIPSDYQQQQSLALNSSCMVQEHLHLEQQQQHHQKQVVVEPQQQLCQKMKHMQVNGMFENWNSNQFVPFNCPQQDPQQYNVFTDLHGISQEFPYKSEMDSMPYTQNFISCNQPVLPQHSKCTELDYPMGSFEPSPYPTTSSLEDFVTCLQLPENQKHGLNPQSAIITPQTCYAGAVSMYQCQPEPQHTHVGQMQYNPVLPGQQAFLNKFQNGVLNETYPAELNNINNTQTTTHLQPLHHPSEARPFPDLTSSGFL
Chain of Retinoic acid receptor alpha (Homo sapiens) (P10276 whole entry, looked up): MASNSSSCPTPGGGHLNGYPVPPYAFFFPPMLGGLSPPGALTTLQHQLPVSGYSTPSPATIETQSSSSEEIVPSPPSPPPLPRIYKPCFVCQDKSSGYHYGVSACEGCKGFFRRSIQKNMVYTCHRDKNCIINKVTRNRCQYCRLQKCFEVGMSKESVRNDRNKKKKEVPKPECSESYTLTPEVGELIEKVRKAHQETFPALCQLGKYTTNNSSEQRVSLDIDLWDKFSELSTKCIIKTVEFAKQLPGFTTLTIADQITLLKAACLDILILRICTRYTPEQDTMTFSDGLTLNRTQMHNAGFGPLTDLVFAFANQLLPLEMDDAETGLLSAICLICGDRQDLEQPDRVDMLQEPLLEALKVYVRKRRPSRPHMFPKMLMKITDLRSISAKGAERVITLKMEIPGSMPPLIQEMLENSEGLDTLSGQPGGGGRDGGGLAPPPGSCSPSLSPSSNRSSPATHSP

COP(=S)(OC)Oc1ccc(Sc2ccc(OP(=S)(OC)OC)cc2)cc1
active: [2] 15.5 µM | [3] 100 µM | [11] 29.8 µM
not listed: [18] | [19] | [20]
inactive: all other assays above

O=C(Cl)c1ccc(Cl)cc1
not listed: [7] | [12] | [16]
inactive: all other assays above

Cc1ccccc1N
not listed: [7] | [12] | [13] | [19] | [20]
inactive: all other assays above

C=CC(=O)N(C)C
not listed: [7] | [19]
inactive: all other assays above

CCc1ccccc1C
not listed: [7] | [12]
inactive: all other assays above

O=C1CCCN1
not listed: [7] | [12] | [14] | [16] | [19]
inactive: all other assays above

Fc1ccc(C2(Cn3cncn3)OC2c2ccccc2Cl)cc1 (stereo not given)
active: [4] 13.3 µM | [18] 69.9 µM
not listed: [7] | [19]
inactive: all other assays above

Oc1ccc(-c2ccccc2)cc1
active: [2] 44.9 µM | [6] 26.8 µM | [9] 169 µM | [11] 68.5 µM | [19] 2.15 µM
not listed: [7] | [12]
inactive: all other assays above

O=CC=O
not listed: [7] | [19] | [20]
inactive: all other assays above

COC(=O)c1sccc1S(=O)(=O)NC(=O)Nc1nc(C)nc(OC)n1
not listed: [16] | [18] | [19] | [20]
inactive: all other assays above

CCN1CCC2(CC1)COc1cc3c(cc12)N(C(=O)c1ccc(-c2ccc(-c4nnc(C)o4)cc2C)cc1)CC3
active: [2] 5.81 µM
not listed: [12] | [18]
inactive: all other assays above

CC12CC1(C)C(=O)N(c1cc(Cl)cc(Cl)c1)C2=O (stereo not given)
not listed: [7] | [13] | [19] | [20]
inactive: all other assays above

OCC(O)CCl (stereo not given)
not listed: [13] | [18] | [19] | [20]
inactive: all other assays above

O=P(O)(O)CN(CP(=O)(O)O)CP(=O)(O)O
not listed: [7] | [13] | [14] | [19] | [20]
inactive: all other assays above

COP(=O)(OC)O/C(=C\Cl)c1cc(Cl)c(Cl)cc1Cl
active: [3] 58.2 µM | [5] 62.4 µM | [6] 26.9 µM | [18] 70.3 µM | [11] 37 µM | [17] 130 µM
not listed: [7] | [12] | [16] | [19]
inactive: all other assays above
